Abeta rescue: qHTS for compounds that reverse cellular toxicity of Amyloid beta (A-beta) peptide in yeast: Primary Screen; yeast expressing A-beta42, growth rescue, OD600, 48 h; response scale: 0% DMSO, 100% iron-clioquinol control; 410,000 tested, 0.063% active; Potency, µM (series often up to 46.1 µM), actives largely listed as activators; note: nearly all actives have a fitted effect of over 55% in size
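Yeast A-beta toxicity model in growth medium with pinned compounds, 48 h at 30 C; growth read as absorbance at 600 nm. Normalized to FeCl3/clioquinol equimolar mix (positive) and DMSO (negative).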
AT treatment: qHTS Assay for Identifying a Potential Treatment of Ataxia-Telangiectasia; F2112 A-T fibroblasts, KAP-1 phosphorylation AlphaLISA; neocarzinostatin DNA damage 30 min before lysis; Potency, µM (doses to about 57.5 µM), without a hit: at the top dose activation, most hits filed as activators; 320,000 tested, 0.19% active; AID 485349, 2010; note: % of control where 0% means no effect; nearly all actives have a fitted effect of over 45% in size
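hTERT-immortalized A-T patient fibroblasts (F2112), 500 cells/well in OPTI-MEM, 1% FBS, got compounds for 60 min, then NCS for 30 min at 37C. Lysates were then assayed for phospho-KAP-1 by AlphaLISA (anti-pKAP1 donor, anti-KAP1 acceptor beads), 6 hr at 25C.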
aSyn yeast inh: qHTS of alpha-syn Inhibitors; Yeast expressing alpha-synuclein, growth rescue, BacTiter-Glo, 24 h; Potency, µM (series often up to 46.1 µM), without a hit: top-dose growth rescue (activation), hits mostly activators; 370,000 tested, 0.14% active; AID 652106, 2013; note: % of control where 0% means no effect; nearly all actives have a fitted effect of over 65% in size
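Rescue of yeast growth: cells expressing toxic alpha-synuclein, induced in galactose at OD600 0.02, incubated with compound 24 h at 30 C. ATP luminescence quantified growth; inhibitors of toxicity appear as activators.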
Mito fusion act: qHTS Assay for Small Molecule Inhibitors of Mitochondrial Division or Activators of Mitochondrial Fusion | S. cerevisiae fusion-defective mutant growth rescue, CellTiterGlo 48 h | Potency, µM (titrated, usually from 46.1 µM), inactives show top-dose growth rescue (activation), hits mostly activators | 320,000 tested, 0.23% active | AID 485298, 2010; note: % of control where 0% means no effect; nearly all actives have a fitted effect of over 45% in size
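Compounds are tested for their ability to restore growth of mitochondrial fusion-defective yeast strains at non-permissive 37C in YPEG medium over 48 hours. Viability is quantified by luciferase luminescence.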
TDP-43 yeast inh: qHTS of TDP-43 Inhibitors | TDP-43 expressing yeast growth rescue, BacTiter-Glo, 24 h | Potency, µM (series often up to 46.1 µM), for the others: top-dose growth rescue (activation), actives largely listed as activators | 410,000 tested, 1.8% active; note: % of control where 0% means no effect; nearly all actives have a fitted effect of over 50% in size
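Yeast cells expressing TDP-43 under galactose induction are exposed to compounds for 24 hr at 30 deg C. BacTiter-Glo luminescence measures growth, so protective compounds score as activators.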
GRP78 ERSR act: qHTS for Inducers of the Endoplasmic Reticulum Stress Response (ERSR) in Human Glioma: qHTS; U87-MG GRP78 promoter luciferase reporter, 16 h; Potency, µM, for inactives: at the highest dose activation, actives largely listed as activators; 420,000 tested, 0.02% active; AID 602332, 2012; note: series mostly up to about 76 µM; % of control where 0% means no effect; nearly all actives have a fitted effect of over 35% in size
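Stably transfected U87-MG glioma cells carrying a GRP78-based luciferase sensor; 16 h compound incubation. Luminescence end-point read 10 min after Bright-Glo addition at room temperature.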
Numbers without * were called inactive; ! = repeats disagree; [ ] = remark or other dose. An excerpt weighted towards active compounds, which were near 2.1% of everything screened. Calls come from the whole dose curve; as a rule, active = well fitted curve in the direction sought with a large enough effect; inconclusive = small, poorly fitted or top-dose-only effect, or another doubt; inactive = no such curve, though single readings can be large; an effect the other way counts as inactive or inconclusive. Potency is the fitted concentration of half-maximal effect.

How did O=S(=O)(NCc1ccccc1Cl)c1ccc(-c2cnc(C3CC3)o2)cc1 do in these assays?
Abeta rescue: inactive; TDP-43 yeast inh: 22µM*; GRP78 ERSR act: -2%

How did N/C(=N\OC(=O)c1ccccc1)c1ccccn1 do in these assays?
Abeta rescue: inactive; AT treatment: 2%; aSyn yeast inh: -34%; Mito fusion act: 20%; TDP-43 yeast inh: -20%[0.397 µM]; GRP78 ERSR act: -13%

Results for COc1ccc(CCNC(=O)c2cnn(-c3nccc(-c4ccco4)n3)c2C)cc1 ?
GRP78 ERSR act: 4%

Results for CCOc1ccc(-c2nnc(SCC(=O)NCCC(C)C)nc2-c2ccc(OCC)c(OC)c2)cc1OC ?
Abeta rescue: inactive; TDP-43 yeast inh: inconclusive; GRP78 ERSR act: -2%

Results for COc1ccc(CCNc2ncnc3c2c(-c2ccccc2)cn3-c2cccc(Cl)c2)cc1OC ?
Abeta rescue: inactive; TDP-43 yeast inh: inconclusive; GRP78 ERSR act: -3%

How did COc1ccccc1NS(=O)(=O)c1ccc(C(=O)NCC(c2cccs2)N2CCOCC2)cc1 (stereo unspecified) do in these assays?
Abeta rescue: inactive; AT treatment: 3%; aSyn yeast inh: -14%; TDP-43 yeast inh: 10%; GRP78 ERSR act: -3%

Results for CC(=O)Nc1ccc(-c2csc(Nc3cc(C)ccn3)n2)cc1 ?
Abeta rescue: inactive; AT treatment: 3%; aSyn yeast inh: -23%; Mito fusion act: -8%; TDP-43 yeast inh: 16µM*; GRP78 ERSR act: -5%

What do the screens show for `COc1ccc(Br)cc1/C=C/C(=O)c1ccc(NC(C)=O)cc1`?
Abeta rescue: inactive; AT treatment: inconclusive; aSyn yeast inh: -8%; Mito fusion act: 20%; TDP-43 yeast inh: 18µM*; GRP78 ERSR act: -14%

How did N#C/C(=C\c1ccco1)Sc1nc2ccccc2s1 do in these assays?
Abeta rescue: inactive; aSyn yeast inh: -13%; Mito fusion act: 15%; TDP-43 yeast inh: 16µM*; GRP78 ERSR act: 13%

What do the screens show for `OCc1ccc(N=Nc2ccccc2)cc1`?
Abeta rescue: inactive; aSyn yeast inh: 2%; TDP-43 yeast inh: inconclusive; GRP78 ERSR act: 0%

What do the screens show for `C=CCC(c1ccccc1)N(C(C)=O)c1ccco1` (stereo unspecified)?
Abeta rescue: inactive; AT treatment: -1%; aSyn yeast inh: 0%; Mito fusion act: 25µM*; TDP-43 yeast inh: -12%; GRP78 ERSR act: -4%

What do the screens show for `O=C1C2C3C=CC(C3)C2C(=O)N1CNc1ccccc1` (stereo unspecified)?
Abeta rescue: inactive; AT treatment: 0%; aSyn yeast inh: -9%; Mito fusion act: 0%; TDP-43 yeast inh: inconclusive; GRP78 ERSR act: -4%

What do the screens show for `COc1ccc(CNC(=O)CN2C(=O)CSc3ccc(S(=O)(=O)N4CCOCC4)cc32)c(OC)c1`?
Abeta rescue: inactive; AT treatment: 7.1µM*; aSyn yeast inh: 3%; Mito fusion act: 4%; TDP-43 yeast inh: 10%; GRP78 ERSR act: -2%

How did Cc1ccc(-c2cc(-c3ccccc3)nc(N/N=C/c3cccnc3)n2)cc1 do in these assays?
Abeta rescue: inactive; aSyn yeast inh: -6%; TDP-43 yeast inh: inconclusive; GRP78 ERSR act: 2%

How did CC(C)CN(CC(C)C)C(=O)c1cc2c(=O)n3ccccc3nc2s1 do in these assays?
Abeta rescue: inactive; AT treatment: 13µM*; aSyn yeast inh: -15%; Mito fusion act: 9%; TDP-43 yeast inh: 0%; GRP78 ERSR act: -5%

Results for O=C(c1cc(-c2ccc(O)cc2)on1)N1CCN(c2ccc(F)cc2)CC1 ?
Abeta rescue: inconclusive; AT treatment: -5%; aSyn yeast inh: 15%; Mito fusion act: 13%; TDP-43 yeast inh: 16µM*; GRP78 ERSR act: 8%

How did COc1cc(OC)c2c(c1)S(=O)(=O)C(c1ccccc1)=C2N do in these assays?
Abeta rescue: 16µM*; AT treatment: -2%; aSyn yeast inh: 1%; Mito fusion act: 1%; TDP-43 yeast inh: 5%; GRP78 ERSR act: -3%

Results for COC(=O)CS(=O)(=O)c1nnc([C@H](Cc2ccccc2)NC(=O)OC(C)(C)C)o1 ?
Abeta rescue: inactive; AT treatment: -2%; aSyn yeast inh: -21%; Mito fusion act: -1%; TDP-43 yeast inh: 35µM*; GRP78 ERSR act: -14%

How did Cc1cc(F)ccc1S(=O)(=O)Nc1ncnc2sc3c(c12)CCC3 do in these assays?
Abeta rescue: inactive; AT treatment: -2%; aSyn yeast inh: 9%; Mito fusion act: inconclusive; TDP-43 yeast inh: 20µM*; GRP78 ERSR act: -3%

How did Cn1cnc([N+](=O)[O-])c1S(=O)(=O)Nc1ccccc1 do in these assays?
Abeta rescue: inactive; aSyn yeast inh: -4%; TDP-43 yeast inh: -17%; GRP78 ERSR act: -14%

What do the screens show for `CCCCc1ccc(Nc2ncnc3nc[nH]c23)cc1`?
Abeta rescue: inactive; AT treatment: 5%; aSyn yeast inh: 1%; Mito fusion act: 12%; TDP-43 yeast inh: 16µM*; GRP78 ERSR act: 5%

How did CCC(C)c1ccc(NC(=O)c2c([N+](=O)[O-])cnn2CC)cc1 (stereo unspecified) do in these assays?
Abeta rescue: inactive; AT treatment: 6%; aSyn yeast inh: 17%; Mito fusion act: 10%; TDP-43 yeast inh: 20µM*; GRP78 ERSR act: 2%

How did COc1ccc(Nc2c3c(nc4nncn24)CCC3)cc1Cl do in these assays?
Abeta rescue: inactive; TDP-43 yeast inh: 22%; GRP78 ERSR act: -3%

What do the screens show for `O=C(COC(=O)c1ccc2ncsc2c1)Nc1ncc(Cl)cc1Cl`?
Abeta rescue: inactive; AT treatment: 0%; aSyn yeast inh: -4%; Mito fusion act: 1%; TDP-43 yeast inh: -20%; GRP78 ERSR act: -11%

Results for CCc1nc2ccc(C(=O)Nc3cc(-c4ccccc4)ccc3OC)cn2c1N(C)CCCc1ccccc1 ?
Abeta rescue: inactive; aSyn yeast inh: -14%; TDP-43 yeast inh: 20µM*; GRP78 ERSR act: -4%

What do the screens show for `C#CCOCCOCCOCCNc1nc(N2CCN(C(=O)[C@H](CCC(=O)O)n3cc(C(N)Cc4ccc(O)cc4)nn3)CC2)nc(N2CCN(C(=O)[C@H](CCCCN)n3cc(C(N)[C@H](C)CC)nn3)CC2)n1` (stereo partly specified)?
AT treatment: 40µM*; Mito fusion act: -66%

What do the screens show for `Cc1nc2ccc(S(=O)(=O)Nc3ccc(-c4nc5cccnc5s4)cc3)cc2s1`?
Abeta rescue: inactive; AT treatment: 23%; aSyn yeast inh: 6%; Mito fusion act: inconclusive; TDP-43 yeast inh: 0%; GRP78 ERSR act: 5%
